Source: PubChem
NR5A2 inv ag = suppresses constitutive activity of human LRH-1; O00482; HEK293T StAR-luciferase reporter, LRH-1 transfected, 24 h; inhibition, % at 3.6 µM; 0.13% of 360,000 active;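 active = inhibition above the mean inhibition of all tested compounds plus 3 SD, cut at about 73% in these data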;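 also: 0% = DMSO wells and 100% = reporter-only cells lacking LRH-1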
Gli-Sufu block = Gli-Sufu pathway antagonism | Sufu-KO-LIGHT fibroblasts, Gli luciferase reporter luminescence | inhibition, % at 5 µM | 0.74% of 340,000 active | AID 588413;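 active = inhibition above about 55%, limit read from the data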;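 also: 0% = DMSO-treated cells and 100% = wells with medium but no cells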
NCOA2 inhibitor = inhibits human steroid receptor coactivator 2; Q15596; HEK293 GAL4-SRC2 luciferase reporter, luminescence; inhibition, % at 9 µM; 0.17% of 370,000 active;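 active = inhibition above the mean inhibition of all tested compounds plus 3 SD, set per campaign, cut at about 52% in these data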;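 also: 0% = DMSO treated cells and 100% = cells given Gossypol at 36 µM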
NCOA1 inh = inhibitors of human steroid receptor coactivator 1 (SRC1); HEK293 GAL4-SRC1 luciferase reporter, luminescence; inhibition, % at 3.6 µM; 0.12% of 360,000 active;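 active = inhibition above the campaign mean plus 3 SD, with each screening campaign given its own cutoff, cut at about 60% in these data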;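 also: 0% = DMSO treated cells and 100% = gossypol at 36 µM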
Target sequence (Q15788 whole entry, looked up, the tested form may be a part): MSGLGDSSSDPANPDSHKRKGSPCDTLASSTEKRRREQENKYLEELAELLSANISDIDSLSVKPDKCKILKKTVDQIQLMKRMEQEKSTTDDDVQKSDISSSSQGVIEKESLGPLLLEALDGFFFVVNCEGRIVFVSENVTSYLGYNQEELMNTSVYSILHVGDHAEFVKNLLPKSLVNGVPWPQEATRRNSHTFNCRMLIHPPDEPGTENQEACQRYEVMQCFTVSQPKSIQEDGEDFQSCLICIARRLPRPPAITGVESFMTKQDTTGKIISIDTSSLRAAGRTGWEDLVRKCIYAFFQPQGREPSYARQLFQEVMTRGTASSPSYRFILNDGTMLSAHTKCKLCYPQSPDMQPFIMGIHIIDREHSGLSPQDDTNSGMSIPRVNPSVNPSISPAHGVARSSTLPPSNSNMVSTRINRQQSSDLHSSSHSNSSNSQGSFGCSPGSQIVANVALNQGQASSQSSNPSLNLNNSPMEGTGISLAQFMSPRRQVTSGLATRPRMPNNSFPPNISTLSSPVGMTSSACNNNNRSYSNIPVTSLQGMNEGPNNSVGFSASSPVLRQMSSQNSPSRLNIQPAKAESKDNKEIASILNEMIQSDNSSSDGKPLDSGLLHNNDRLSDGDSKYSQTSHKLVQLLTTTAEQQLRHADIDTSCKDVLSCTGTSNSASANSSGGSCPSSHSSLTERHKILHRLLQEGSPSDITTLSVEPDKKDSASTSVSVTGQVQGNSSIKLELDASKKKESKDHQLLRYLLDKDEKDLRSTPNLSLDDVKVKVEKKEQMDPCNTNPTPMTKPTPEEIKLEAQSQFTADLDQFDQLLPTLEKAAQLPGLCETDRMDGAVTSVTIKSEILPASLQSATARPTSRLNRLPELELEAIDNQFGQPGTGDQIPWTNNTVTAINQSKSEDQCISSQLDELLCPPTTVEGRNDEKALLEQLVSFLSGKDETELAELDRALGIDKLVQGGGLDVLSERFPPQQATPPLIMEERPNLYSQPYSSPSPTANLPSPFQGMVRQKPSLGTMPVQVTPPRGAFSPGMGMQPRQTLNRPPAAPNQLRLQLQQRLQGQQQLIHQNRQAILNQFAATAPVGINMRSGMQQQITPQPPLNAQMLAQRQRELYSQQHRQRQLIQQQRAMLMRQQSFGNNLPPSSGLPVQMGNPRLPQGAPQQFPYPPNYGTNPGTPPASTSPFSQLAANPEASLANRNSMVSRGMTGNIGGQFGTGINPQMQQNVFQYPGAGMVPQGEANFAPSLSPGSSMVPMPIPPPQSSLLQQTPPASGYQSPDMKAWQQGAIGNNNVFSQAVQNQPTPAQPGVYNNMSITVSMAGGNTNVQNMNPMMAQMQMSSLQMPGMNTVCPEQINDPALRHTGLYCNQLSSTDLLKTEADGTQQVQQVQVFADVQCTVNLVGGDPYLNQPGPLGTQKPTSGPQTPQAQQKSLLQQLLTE
NR2F2 inh = blocks human COUP-TFII nuclear receptor. P24468. HEK293T NGFI-A luciferase reporter, luminescence. inhibition, % at 8.6 µM. 0.7% of 370,000 active;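 active = inhibition above a per-plate cutoff, mean inhibition of test wells between control levels plus 3 SD, cut at about 38% in these data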;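 also: cells cotransfected with COUP-TFII expression vector driving the NGFI-A reporter; 0% = median of COUP-TF2 test wells and 100% = reporter-only cells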
NCOA3 inh = human NCOA3 inhibition. 0.17% of 360,000 active. HEK293 GAL4-SRC3 luciferase reporter, luminescence. inhibition, % at 3.6 µM. AID 588352;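 active = inhibition above a per-campaign cutoff, the mean of all compounds plus 3 SD, cut at about 60% in these data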;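 also: 0% = DMSO-treated cells and 100% = gossypol-treated cells at 36 µM; higher means less SRC3-driven luciferase light from the GAL4 reporter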
Gli-Sufu confirm = Gli-SUFU antagonism confirmation, single concentration | shares compounds with Gli-Sufu block | inhibition, % at 5 µM | Sufu-KO-LIGHT cells, Gli luciferase reporter, luminescence | 40% of 2,500 active;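 active = mean inhibition at 5 µM reaching about 45%, limit read from the data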;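 also: plate controls were DMSO-treated cells for no effect and wells lacking cells for full effect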
Gli cytotox = cytotoxicity counter-screen for Gli-SUFU antagonists | cytotoxicity, % at 5 µM | Sufu-KO-LIGHT cells cytotoxicity, ATP luminescence | AID 651994 | shares compounds with Gli-Sufu block | 32% of 2,500 active;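 active = mean cytotoxicity at 5 µM above about 25%, limit read from the data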;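 also: cells exposed to compound overnight for roughly 16 to 18 hours; plate controls were DMSO wells with cells for no effect and medium without cells for full effect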
Wnt3a counter = Wnt3a reporter inhibition counter-screen | Wnt-LIGHT cells, Wnt3a-driven luciferase reporter, luminescence | shares compounds with Gli-Sufu block | 20% of 2,500 active | inhibition, % at 6.25 µM;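 active = mean inhibition above about 25%, limit read from the data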
* marks the source's active call; other numbers are inactive results; x = no result given. Compounds with a hit are over-represented: about 1.3% of the library has one in this group of screens.

SMILES | NR5A2 inv ag | Gli-Sufu block | NCOA2 inhibitor | NCOA1 inh | NR2F2 inh | NCOA3 inh | Gli-Sufu confirm | Gli cytotox | Wnt3a counter
COC(=O)c1sc(N)c(C(=O)OC)c1CSc1nnnn1C | 24 | 99* | -3 | 12 | -14 | 24 | 24 | 2 | 11
CN1/C(=C\C(=S)NC(=O)c2cccc(Br)c2)C(C)(C)c2ccccc21 | 8 | 72* | 25 | 5 | 12 | 13 | 56* | 13 | 9
N#C/C(=N\Nc1ccc(Cl)cc1)C(N)=S | 23 | 60* | 20 | -4 | 32 | 13 | 59* | 12 | 32*
CCCC[C@H]1C2CC(OC(=O)NCc3ccc(Cl)cc3)C(C2)[C@H]2CCCCN21 (stereo partly drawn) | x | x | 1 | x | -11 | x | x | x | x
CS(=O)(=O)N(CC(=O)NC1CCCCCC1)Cc1ccc(Cl)cc1 | -13 | 59* | 22 | 6 | 0 | 27 | 28 | 3 | 7
COc1ccc(CN(C)Cc2c(O)ccc3ccccc23)cc1 | 28 | 18 | -1 | -7 | 3 | 11 | x | x | x
CCOc1cc(C(=S)N2CCOCC2)ccc1OS(=O)(=O)c1ccc(OC)cc1 | -19 | 14 | -39 | 8 | 24 | 5 | x | x | x
CCc1nnc2n1N=C(c1ccc(Br)cc1)CS2 | -14 | 1 | 4 | 3 | 10 | -4 | x | x | x
CN(C)c1ncnc2c1ccn2C1OC(CO)C(O)C1O (stereo not drawn) | -63 | 62* | -35 | 10 | -28 | -60 | 68* | 48* | 40*
COc1cccc(C(=O)Nc2ccc3c(cc2=O)[C@@H](NC(C)=O)CCc2cc(OC)c(OC)c(OC)c2-3)c1 | 25 | 5 | x | -6 | x | 15 | x | x | x
O=C(OC12CCCN(C1)/C(=C/c1cccc(Cl)c1)C2)C1CCCCC1 (stereo not drawn) | x | x | 18 | x | -9 | x | x | x | x
CC(=O)NC(CCS(C)(=O)=O)C(=O)Nc1cccc(C)c1 (stereo not drawn) | 18 | -3 | -13 | 15 | 16 | 16 | x | x | x
COC(=O)C1CN(Cc2cn(CCC3OCCO3)nn2)CCS(=O)(=O)N1Cc1ccc(F)cc1 (stereo not drawn) | x | x | 4 | x | -14 | x | x | x | x
Cc1cccc(NC(=O)NCCc2c[nH]c3ccccc23)c1 | -2 | 60* | 2 | 2 | -10 | -3 | 6 | 11 | -14
COC(=O)[C@]12C[C@H](CC(=O)N3CCC(c4ccccc4)CC3)C(=O)N(CCc3ccc(OC)c(OC)c3)C1=C[C@H](C(C)(C)C)O[C@@H]2C | x | x | -32 | x | 18 | x | x | x | x
Cc1cccc(-c2noc(CCCC(=O)Nc3cccnc3)n2)c1 | -12 | -14 | -3 | -1 | 4 | 6 | x | x | x
O=C(/C=C/c1cn(-c2ccccc2)nc1-c1cccnc1)N1CCCC1 | 27 | -4 | 6 | -7 | 19 | 31 | x | x | x
CCOC(=O)C(=O)NCC(c1cccs1)S(=O)(=O)c1ccc(Cl)cc1 (stereo not drawn) | 0 | 55 | -10 | -2 | 12 | 7 | 32 | 15 | 21
CCOC(=O)N1CCN(C(=O)CS(=O)(=O)Cc2nc(-c3ccccc3F)oc2C)CC1 | 13 | 57* | 14 | 5 | 11 | -1 | 24 | 28* | -6
COC(=O)C1=C(C)N(Cc2ccccc2C(F)(F)F)C(=NCc2ccccc2)NC1CCc1ccccc1 (stereo not drawn) | x | x | -10 | x | 2 | x | x | x | x
Cc1ccc(NC(=O)c2ccc(F)cc2)cc1S(=O)(=O)N1CCCCCC1 | 6 | 6 | 12 | -10 | 24 | 4 | x | x | x
CCOc1cccc(-c2nnc3n2N=C(c2ccc(OC)cc2)CS3)c1 | x | x | -16 | x | 2 | x | x | x | x
Cc1ccc(NC(=O)CCN2CCN(C/C=C/c3ccccc3)CC2)cc1 | -11 | -12 | 9 | 9 | -14 | 7 | x | x | x
Cc1cc(C)n(-c2nnc(C)n2/N=C/c2ccco2)n1 | -5 | 53 | 6 | 1 | -2 | 8 | 5 | -1 | 0
NNC(=O)c1cc2ccccc2cc1O | 25 | 61* | 71* | 55 | 27 | 62* | 72* | 6 | 83*
SMILES | NR5A2 inv ag | Gli-Sufu block | NCOA2 inhibitor | NCOA1 inh | NR2F2 inh | NCOA3 inh | Gli-Sufu confirm | Gli cytotox | Wnt3a counter
CCN(CC)c1ccc(/C=N/n2nnnc2N)c(O)c1 | -10 | -28 | -18 | -2 | 10 | -26 | x | x | x
COc1ccc2cc(C(=O)CS(=O)(=O)c3ccc(Cl)cc3)c(=O)oc2c1 | x | x | -5 | x | -3 | x | x | x | x
C=CCn1c(O)c(N=NC(=S)Nc2ccccc2C)c2cc(S(=O)(=O)N3CCOCC3)ccc21 | 9 | 52 | 8 | 6 | 19 | -1 | 48* | 32* | -49
CCOC(=O)C1CCN(c2cc3c(cc2NC(=O)c2cc(OC)ccc2Br)n(C)c(=O)n3C)CC1 | 1 | 51 | -18 | 9 | 9 | 14 | 17 | 16 | 2
CC(C)[C@H](NC(=O)c1cccs1)C(=O)N1CCC[C@H]1C(=O)NCc1ccccc1 | x | x | -15 | x | 0 | x | x | x | x
Cc1cc(C)c(NC(=O)CNC(=O)COC(=O)C2=COCCO2)c(C)c1 | -2 | 52 | 10 | 3 | 17 | 15 | 14 | 15 | -3
COC(=O)CCC(=O)N(C)CC1CCCN(CCc2cccc(C(F)(F)F)c2)C1 (stereo not drawn) | -21 | 56* | 0 | -25 | -6 | 7 | 17 | 7 | -23
Cc1cc(N2CC(C)OC(C)C2)nc(C(C)C)n1 (stereo not drawn) | 8 | 52 | -9 | 0 | -8 | 1 | 16 | 19 | 5
CSc1nc2c(cc1C#N)CCC2 | 5 | 1 | -9 | 8 | -5 | 6 | x | x | x
CCC(CO)Nc1cccc2c1S(=O)(=O)N(Cc1cn(Cc3ccc(Cl)cc3)nn1)Cc1ccccc1O2 (stereo not drawn) | x | x | -15 | x | -13 | x | x | x | x
CCOc1ccccc1CNS(=O)(=O)c1ccc(-c2cnc(C3CC3)o2)cc1 | 30 | 55 | 12 | 9 | -1 | 1 | 55* | 59* | -58
O=C(O)c1ccc(-c2ccc(O)c(F)c2)cc1 | 18 | 53 | 3 | 13 | -4 | 4 | 18 | -4 | -7
Cc1cc(Nc2cccc(F)c2)nc(NCc2ccccc2)n1 | 27 | 59* | 17 | 10 | 33 | -8 | 40 | 19 | 6
O=C1C(Cc2cccc([N+](=O)[O-])c2)SC(=Nc2ccccc2)N1c1ccccc1 (stereo not drawn) | 4 | 62* | 9 | 9 | 7 | 18 | 19 | 24 | -36
CCc1nc2ccc(C(=O)NCCCN3CCN(c4ccccc4F)CC3)cc2nc1CC | 10 | 55 | 10 | -9 | 0 | -11 | 18 | 27* | -42
